Texas Red fluor: compounds fluorescent in Texas Red spectral region; max dye-equivalent concentration, M; Compound fluorescence, Texas Red channel, 547/618 nm; hits give high values; 0.06% of 59,000 active; AID 587; in the data active = max dye-equivalent concentration above about 10 nM; inconclusive = between about 1.1 nM and that limit
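Pin-transferred compounds and Texas Red standards go into 100 mM Tris buffer, pH 8.0. After 15 min at room temperature, plates are imaged with 547/618 nm filters. Each value is a dye-equivalent concentration derived from the per-plate dye curve.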
A647 autofl: compound fluoresces in the A647 spectral region. Compound fluorescence, A647 channel (570/671 nm), Tris buffer. max dye-equivalent concentration, M. 59,000 tested, under 10 active;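 note: values scaled relative to a standard on each plate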
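Fluorescence read (570 nm ex, 671 nm em) after 15 min RT incubation of compounds in 100 mM Tris buffer, pH 8.0; values expressed as dye-equivalent concentration against a six-point A647 standard series on each plate.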
Rhodamine autofl: compound autofluorescence in rhodamine spectral region | Rhodamine-region fluorescence, 547/598 nm, Tris buffer; hits give high values | AID 594 | 0.05% of 59,000 active | max dye-equivalent concentration, M; in the data active = max dye-equivalent concentration above about 11 nM; inconclusive = between about 1.1 nM and that limit
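qHTS spectral profiling of compounds without any target or enzyme present, in pH 8.0 Tris buffer; plates were read after a 15-minute room-temperature incubation using the rhodamine-region filter set.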
Fluorescein autfl: compound fluoresces in the fluorescein spectral region. Compound autofluorescence, 480/540 nm, fluorescein-equivalent; hits give high values. max fluorescein-equivalent concentration, M. 0.91% of 59,000 active. AID 593; in the data active = max fluorescein-equivalent concentration above about 10 nM; inconclusive = between about 1.1 nM and that limit
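Values reflect compound autofluorescence, normalized to fluorescein on the same plate and reported at each tested concentration. Conditions: 100 mM Tris pH 8.0, room temperature, 15 min, excitation 480 nm, emission 540 nm.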
Resorufin fluor: compound fluoresces in the resorufin spectral region. Compound fluorescence, resorufin region 547/598 nm, buffer; hits give high values. max dye-equivalent concentration, M. 0.04% of 59,000 active. AID 588
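Read-out: intrinsic compound fluorescence at ex 547/em 598 nm after 15 min at RT in pH 8.0 Tris (100 mM). Values expressed as resorufin-equivalent concentration from per-plate standard series.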
A488 fluor: A488 region autofluorescence; 0.1% of 59,000 active; AID 591; max dye equivalency, M; compound autofluorescence, A488 spectral region, dye equivalency; Compound Type: qHTS ECL - MLSMR
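Readout is A488 dye-equivalent concentration, calibrated by a per-plate six-point Alexa 488 series. Compounds in 100 mM Tris buffer pH 8.0 were incubated 15 min at room temperature. Plates were imaged using 480 nm excitation/540 nm emission filters.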
* = called active by the depositor; i = inactive; ? = inconclusive. An excerpt weighted towards active compounds, which were near 0.9% of everything screened. Unless noted, the rule behind the calls is not given here.

SMILES | Texas Red fluor | A647 autofl | Rhodamine autofl | Fluorescein autfl | Resorufin fluor | A488 fluor
CCOC(=O)N1CCN(Cc2nc3c(c(=O)n(C)c(=O)n3C)n2CCCc2ccccc2)CC1 | ? | 4e-08 | ? | 5.6e-08M* | ? | ?
COCCn1c(=O)c(-c2cccs2)nc2cnc(N3CCNCC3)nc21 | i | 1e-09 | i | ? | i | i
CCOC(=O)N1CCN(c2c(NCCCN(CC)Cc3ccccc3)c(=O)c2=O)CC1 | ? | 6.2e-09 | i | i | i | i
COc1ccc(C(=O)N2CCC3(CC2)CN(c2cccc(-c4ccccc4)c2)C3)cc1 | i | 1.4e-09 | i | i | i | i
CCc1cc2c(=O)c(-c3nc4ccccc4[nH]3)coc2cc1OC(=O)N1CCOCC1 | i | 1e-09 | i | 1.1e-08M* | i | i
C[C@H]1[C@H](C)CC[C@@]2(C(=O)O)CC[C@]3(C)C(=CC[C@@H]4[C@@]5(C)CC[C@H](O)C(C)(C)[C@@H]5CC[C@@]43C)[C@@H]12 | i | 2.5e-09 | i | i | i | i
CCOC(=O)Nc1cc(C)ccc1OC | ? | 1.2e-08 | i | i | i | i
CCOn1c(=O)c(-c2ccc(OC)cc2)[n+]([O-])c2ccccc21 | i | 1e-09 | i | i | i | i
COc1ccc(-c2c3c(=O)n(C)c(=O)n(C)c3c3nnc4ccccc4n23)cc1 | i | 1e-09 | i | 1.4e-08M* | i | i

Screening results from PubChem.
